Test results: PubChem BioAssay AID1159580 (chemical genetic matrix, 2015)
Out of some 5,500 compounds screened, about 2,000 (36%) were called active. About 18% were inconclusive and are not listed. No stated cut-off is given here; in the data, active means normalized growth mostly below about 0.91 (no sharp cut-off); inconclusive means no clear call, values can overlap the other calls; inactive means mostly above about 0.92. The list shows a part of the results.

Experiment: chemical genetic growth profiling, strain panel (AID 1159580);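 further: tested at 20 µM; growth read once vehicle control cultures reached saturation at 30 °C; 1 = growth at the plate median or of vehicle wells; lower values mean less growth of the strain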
Conditions: growth OD

Measured: normalized growth

COC(=O)c1ccc2c(c1)N(C)S(=O)(=O)CC2=O
inactive: S. cerevisiae deletion strains, locus YBR229C, strain ROT2, active compounds read low 0.998 | S. cerevisiae deletion strains, locus YDL101C, strain DUN1, active compounds read low 0.964 | S. cerevisiae deletion strains, locus YDR150W, strain NUM1, active compounds read low 0.997 | S. cerevisiae deletion strains, locus YEL061C, strain CIN8, active compounds read low 0.975 | S. cerevisiae deletion strains, locus YGR078C, strain PAC10, active compounds read low 1 | S. cerevisiae deletion strains, locus YHR030C, strain SLT2, active compounds read low 0.994 | S. cerevisiae deletion strains, locus YHR087W, strain rtc3, active compounds read low 1 | S. cerevisiae deletion strains, locus YJR043C, strain POL32, active compounds read low 1.02 | S. cerevisiae deletion strains, locus YJR075W, strain HOC1, active compounds read low 1.01 | S. cerevisiae deletion strains, locus YLR039C, strain RIC1, active compounds read low 0.989 | S. cerevisiae deletion strains, locus YLR058C, strain SHM2 (second series), active compounds read low 1.01 | S. cerevisiae deletion strains, locus YLR085C, strain ARP6, active compounds read low 0.853 | S. cerevisiae deletion strains, locus YLR262C, strain YPT6, active compounds read low 0.998 | S. cerevisiae deletion strains, locus YML094W, strain GIM5, active compounds read low 1 | S. cerevisiae deletion strains, locus YMR219W, strain ESC1, active compounds read low 0.996 | S. cerevisiae deletion strains, locus YMR263W, strain SAP30, active compounds read low 0.994 | S. cerevisiae deletion strains, locus YMR307W, strain GAS1, active compounds read low 0.872 | S. cerevisiae deletion strains, locus YNL128W, strain TEP1, active compounds read low 1.01 | S. cerevisiae deletion strains, locus YNL153C, strain GIM3, active compounds read low 0.932 | S. cerevisiae deletion strains, locus YNL298W, strain CLA4 (second series), active compounds read low 0.987 | S. cerevisiae deletion strains, locus YNL322C, strain KRE1, active compounds read low 0.993 | S. cerevisiae deletion strains, locus YNR030W, strain Alg12, active compounds read low 0.987 | S. cerevisiae deletion strains, locus YPL055C, strain LGE1, active compounds read low 0.99 | S. cerevisiae deletion strains, locus YPL241C, strain CIN2, active compounds read low 0.936 | S. cerevisiae deletion strains, locus YPR135W, strain CTF4, active compounds read low 1.03 | S. cerevisiae strains, strain wild type, active compounds read low 1.01
